IMPase Li inh – qHTS Assay for Identifying the Cell-Membrane Permeable IMPase Inhibitors: Potentiation with Lithium; 0.35% of 210,000 active; CHO-M1 cells, IP1 TR-FRET (IP-One), carbachol + lithium; Potency, µM (doses to about 59.4 µM), usual class: inhibitors; active means well fitted curve in the direction sought with a large enough effect; inconclusive means small, poorly fitted or top-dose-only effect, or another doubt; inactive means no such curve, though single readings can be large; an effect the other way counts as inactive or inconclusive;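 further: IP1 builds up when IMPase is blocked and the TR-FRET signal falls; nearly all actives have a fitted effect of over 50% in size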
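CHO-M1, 2000 cells/well, 16–30 h culture; cpd + low Li+, 30 min 37C; lysis with d2-IP1/Eu-anti-IP1 Ab, 10 min RT; TR-FRET 665/620 ratio and 620 channel; AC50 via Hill.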
IMPase inh – qHTS Assay for Identifying the Cell-Membrane Permeable IMPase Inhibitors; Inositol monophosphatase 1 (Rattus norvegicus), P97697; CHO-M1 cells, IP1 accumulation, HTRF TR-FRET ratio; inhibition (IP1 accumulation), % at 46.1 µM; 120,000 tested, under 10 active; AID 901, 2007; active means well fitted curve in the direction sought with a large enough effect in the signal ratio, not every such curve was filed as active; inconclusive means small, poorly fitted or top-dose-only effect, or a change in a side signal; inactive means no such curve, though single readings can be large or run the other way; the % refers to the signal ratio;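 further: cells stimulated with carbachol in lithium chloride buffer; higher means more IMPase inhibition seen as more IP1 and lower FRET ratio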
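Elevated IP1 in lysates lowers TR-FRET signal (665/620 ratio and 620 channel reported). Cells were CHO-M1, given carbachol (50 uM as added) plus 50mM LiCl, pH 7.4, 30 min, 37C; compounds titrated up to 46 uM; AC50 by Hill equation.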
PNC inhibitor – High Content Assay for Compounds that inhibit the Assembly of the Perinucleolar Compartment; PC3M PTB-GFP, PNC prevalence imaging, 16 h; stronger effect = lower value; activity change (PNC), negative = inhibition, % at 10 µM; 3.1% of 140,000 active;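 active means readout at or below -70, meaning at least 70% loss of cells showing the perinucleolar compartment, a nuclear body marking cancer cells; inconclusive means readout between -30 and a set limit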
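PC3M cells stably expressing PTB-GFP, 750–1000 cells/well, treated 16 h at 37 °C with compound (23 nl of library stock), in duplicate. After paraformaldehyde fixation and Hoechst stain, imaged at 20x; PNC prevalence scored by image analysis.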
ALDH1A1 block – qHTS Assay for Inhibitors of Aldehyde Dehydrogenase 1 (ALDH1A1); Aldehyde dehydrogenase 1A1 (Homo sapiens), P00352; Purified ALDH1A1, NADH fluorescence, propionaldehyde substrate; Potency, µM (highest dose often 75.3 µM), most hits filed as inhibitors; 7.3% of 220,000 active
Target sequence (P00352 whole entry, looked up): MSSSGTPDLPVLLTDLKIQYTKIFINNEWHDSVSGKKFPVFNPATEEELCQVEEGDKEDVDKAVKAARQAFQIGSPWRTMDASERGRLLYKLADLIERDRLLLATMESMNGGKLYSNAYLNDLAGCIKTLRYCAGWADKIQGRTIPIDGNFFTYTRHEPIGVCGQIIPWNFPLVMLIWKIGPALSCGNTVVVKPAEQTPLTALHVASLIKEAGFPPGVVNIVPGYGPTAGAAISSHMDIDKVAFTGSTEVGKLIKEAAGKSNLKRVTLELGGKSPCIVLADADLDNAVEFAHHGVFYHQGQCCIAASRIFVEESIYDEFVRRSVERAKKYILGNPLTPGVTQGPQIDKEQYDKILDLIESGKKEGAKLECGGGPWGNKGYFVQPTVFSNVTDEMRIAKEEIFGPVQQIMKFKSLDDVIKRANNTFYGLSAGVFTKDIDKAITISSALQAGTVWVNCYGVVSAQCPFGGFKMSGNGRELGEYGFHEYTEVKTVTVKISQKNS
HPGD block – qHTS Assay for Inhibitors of HPGD (15-Hydroxyprostaglandin Dehydrogenase). Potency, µM, actives largely listed as inhibitors. 4.3% of 150,000 active. 15-hydroxyprostaglandin dehydrogenase [NAD(+)] (Homo sapiens), P15428. AID 894, 2007. purified HPGD, NADH fluorescence kinetic, PGE2 substrate
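20 nM HPGD preincubated 15 min at room temperature with compound in 50 mM Tris-HCl pH 8, 0.01% Tween 20. Started with 1 mM NAD+ and 30 uM prostaglandin E2; NADH fluorescence (360/450 nm) read 5 times over 30-s intervals, last minus first.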
ALOX12 inhib – qHTS Assay for Inhibitors of 12-hLO (12-human lipoxygenase); Polyunsaturated fatty acid lipoxygenase ALOX12 (Homo sapiens), P18054; purified 12-hLO, xylenol orange hydroperoxide absorbance; Potency, µM (doses to about 57.1 µM), most hits filed as inhibitors; 0.12% of 150,000 active; AID 1452, 2008; active means well fitted curve in the direction sought with a large enough effect; inconclusive means small, poorly fitted or top-dose-only effect, or another doubt; inactive means no such curve, though single readings can be large; an effect the other way counts as inactive or inconclusive; further: nearly all actives have a fitted effect of over 55% in size
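150 nM 12hLO, 25 mM Hepes pH 7.0 + 0.01% Triton X-100; cpd preinc 15 min RT; 40 uM arachidonic acid, 30 min RT; Fe-XO 30 min; A573/A405 ratio as read-out.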
A number is an active result; [ ] = dose if it differs, or a comment. Most compounds without a hit are left out; they make up all but 11% or so of the library. Unless noted, the call rests on the fitted dose curve; in most records, active means well fitted inhibition curve with a large enough effect (not every such curve was filed as active); inconclusive means small, poorly fitted or top-dose-only effect, or another doubt; inactive means no such curve, though single readings can be large or run the other way.

For CC(C)c1nnc(SCC(=O)NCc2ccco2)n1C the results were IMPase Li inh inactive, IMPase inh inactive, PNC inhibitor inactive, ALDH1A1 block inactive, HPGD block inactive and ALOX12 inhib inactive.
Screening CC(C)OC(=O)c1c(NC(=O)C2c3ccccc3Oc3ccccc32)sc2c1CCCC2 returned IMPase inh inactive.
`O=C(Nc1ccc(O)c2c(=O)cc(-c3ccccc3Cl)oc12)c1cccc(Cl)c1` gave IMPase Li inh inactive, PNC inhibitor -80, ALDH1A1 block inactive, HPGD block inactive and ALOX12 inhib inactive.
For CCCCn1c(/N=C/c2c[nH]c3ccccc23)nc2ccccc21 the results were IMPase Li inh inactive, IMPase inh inactive, PNC inhibitor inactive, ALDH1A1 block 25µM, HPGD block inactive and ALOX12 inhib inconclusive.
`Nc1cc(OC(=O)c2ccco2)nn1S(=O)(=O)c1ccc(F)cc1` gave IMPase inh inactive, PNC inhibitor inactive, ALDH1A1 block 14µM and ALOX12 inhib inactive.
`CN(C)c1[nH]c(=O)c(C#N)c2c1CCN2Cc1ccccc1` gave IMPase Li inh inactive, IMPase inh inactive, PNC inhibitor inactive, ALDH1A1 block inconclusive, HPGD block 13µM and ALOX12 inhib inactive.
`Cc1cccc(OCC(=O)Nc2ccc(S(=O)(=O)N3CCCC3)cc2)c1` gave IMPase Li inh inactive, IMPase inh inactive, PNC inhibitor -99, ALDH1A1 block inconclusive, HPGD block inactive and ALOX12 inhib inactive.
Screening COc1cccc(NS(=O)(=O)c2cc(C)sc2C)c1 returned IMPase Li inh inactive, IMPase inh inactive, PNC inhibitor -100, ALDH1A1 block inactive, HPGD block inconclusive and ALOX12 inhib inactive.
`O=C(NNC(=S)NC1CCCCC1)c1ccc2c(c1)OCO2` gave IMPase Li inh inactive, IMPase inh inactive, PNC inhibitor inactive, ALDH1A1 block inactive, HPGD block inactive and ALOX12 inhib inactive.
For COC(=O)Cn1c(=NC(=O)C2COc3ccccc3O2)sc2cc(S(N)(=O)=O)ccc21 (configuration not stated) the results were IMPase Li inh inactive, PNC inhibitor -134, ALDH1A1 block inactive, HPGD block inactive and ALOX12 inhib inactive.
CC(=O)N1CC[C@@H]2CC(=O)CC[C@@H]21 was read as IMPase Li inh inactive, ALDH1A1 block inactive, HPGD block inactive and ALOX12 inhib inactive[0.00818 µM].
For CCOc1ccc(S(=O)(=O)NC(Cc2cnc[nH]2)C(=O)O)cc1 (configuration not stated) the results were IMPase Li inh inactive and ALDH1A1 block inactive.
O=C(CN1C(=O)C2C3C=CC(C3)C2C1=O)Nc1nc2ccccc2[nH]1 (configuration not stated) was read as IMPase Li inh inactive, IMPase inh inactive, PNC inhibitor inconclusive, ALDH1A1 block inactive, HPGD block inactive and ALOX12 inhib inactive.
For CCNc1ncc2nc(-c3ccccc3)c(=O)n(-c3ccc(OC)cc3)c2n1 the results were IMPase Li inh inactive, ALDH1A1 block inconclusive, HPGD block inconclusive and ALOX12 inhib inactive.
Screening CCOC(=O)c1sc(NC(=O)C2CC=CCC2C(=O)O)nc1C (configuration not stated) returned IMPase Li inh inactive, IMPase inh inactive, PNC inhibitor inactive, ALDH1A1 block 0.13µM, HPGD block inactive and ALOX12 inhib inactive.
`CCCCC[C@H](O)/C=C/[C@@H]1[C@@H](C/C=C\CCCC(=O)O)[C@H](O)C[C@H]1O` gave IMPase Li inh inactive, ALDH1A1 block inactive, HPGD block inactive and ALOX12 inhib inactive.
Screening Cc1nn(-c2ccccc2)c(Cl)c1C(=O)NCC(C)C returned IMPase Li inh inactive, IMPase inh inactive, PNC inhibitor inactive, ALDH1A1 block inactive, HPGD block 10µM and ALOX12 inhib inactive.
O=C(c1ccncc1)N1CCC2(CC1)CN(c1ccccn1)C2 was read as IMPase Li inh inactive, ALDH1A1 block inconclusive, HPGD block inconclusive and ALOX12 inhib inactive.
`COc1ccc(NCC(=O)n2c(C)c(C)c3ccccc32)cc1` gave IMPase Li inh inactive and ALDH1A1 block 7.9µM.

High-throughput results: PubChem BioAssay, National Center for Advancing Translational Sciences (NCATS)
